Inconclusive results are not listed. Where a call stands in place of a potency, no number is given. A number with no mark means an inactive call. Active and inactive are the calls of the source. Calls come from the whole dose curve; as a rule, active = well fitted cell-killing curve with a large enough effect in the repeat runs (not every such curve was filed as active); inconclusive = weak or mixed curves, or effect the other way; inactive = no such curve, though single readings can be large or run the other way.
Experiment: qHTS assay to identify small molecule antagonists of the estrogen related receptor signaling pathway with the pleiotropic PPARgamma coactivator (PGC) from Tox21 10K library - cell viability counter screen (AID 1224840); note: nearly all actives have a fitted effect of over 40% in size
Conditions: PGC/ERR reporter cells viability, CellTiter-Fluor, 17.5 h; series mostly up to 92.4 µM
In short: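 Multiplexed viability counter screen in the PGC/ERR cell line: cells treated with DMSO-dissolved compounds for 17.5 hours at 37 C, then viability measured as CellTiter-Fluor fluorescence.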

Row | SMILES | Potency | viability change, negative = cytotoxic
1 | COC(=O)Cc1cccc2ccccc12 | inactive | –
2 | CC(C)(Cc1c[nH]c2ccccc12)NCC(O)COc1ccccc1C#N (stereo not drawn) | inactive | –
3 | CCCCCCC/C=C/C=O | inactive | –
4 | COC(=O)/C=C/C(C)=C\C=C\C(C)=C\C=C\C=C(C)\C=C\C=C(C)\C=C\C(=O)O | inactive | –
5 | COc1ccnc2c1CCCCC2S(=O)c1nc2ccccc2[nH]1 (stereo not drawn) | inactive | –
6 | O=C(O)c1ccncc1 | inactive | –
7 | COC(=O)C(C)(C)C | inactive | –
8 | Cc1ccc(NC(=O)c2ccc(CN3CCN(C)CC3)cc2)cc1Nc1nccc(-c2cccnc2)n1 | inactive | –
9 | O=C(C1CCCCC1)N1CC(=O)N2CCCc3ccccc3C2C1 (stereo not drawn) | inactive | –
10 | O=C1c2ccccc2C(=O)c2c1ccc(O)c2O | inactive | –
11 | O=C1c2ccccc2C(=O)C1c1ccc2ccccc2n1 | inactive | –
12 | CCCCOc1ccc(N)cc1 | inactive | –
13 | CC(C)CC(C)(C)C | inactive | –
14 | CC(=O)Nc1ccccc1O | inactive | –
15 | COc1ccc(C(=O)Nc2ccccc2)cc1[N+](=O)[O-] | inactive | –
16 | Clc1cc(Cl)c2c(c1)N=C1CCCCCN1C2 | inactive | –
17 | CCCCCCCCCCCCCCCCCCCl | – | 10.7% [at 8.39 µM]

Row | SMILES | Potency | viability change, negative = cytotoxic
18 | CCCN(C1CCN(C(=O)C2CCNCC2)CC1)[C@@H]1CCc2ccc(OC)cc2C1 | inactive | –
19 | N#C[C@@H]1CC(F)(F)CN1C(=O)CNC1CC2CCC(C1)N2c1ncccn1 (stereo partly drawn) | inactive | –
20 | COc1ccc(/C(C)=C/C(=O)O)c(OC)c1 | inactive | –
21 | CC(C)(C)c1ccc(CCC=O)cc1 | inactive | –
22 | CCCCCCCCCCCCSC#N | inactive | –
23 | Cc1cc(SC2=C(O)C[C@@](CCc3ccc(N)cc3)(C(C)C)OC2=O)c(C(C)(C)C)cc1CO | inactive | –
24 | C=C[Si](OCC)(OCC)OCC | inactive | –
25 | Sc1nc(S)nc(S)n1 | inactive | –
26 | CCCCCCCCCC(C)C=O (stereo not drawn) | inactive | –
27 | CC(=O)Oc1cccc2c1C(=O)c1c(OC(C)=O)cc(C(=O)O)cc1C2=O | inactive | –
28 | CC(C)C/C=C(\C=O)c1ccccc1 | inactive | –
29 | COc1ccc(/C=C/c2cc(OC)cc(=O)o2)cc1 | inactive | –
30 | Oc1ccc(CCNCCCCCCNCCc2ccccc2)cc1O | inactive | –
31 | CCn1nc(Cc2ccccc2)cc1C1CCN(C[C@H]2C[C@H](N(C)[C@@H](C(=O)O)C(C)C)C[C@@H]2c2cccc(F)c2)CC1 | inactive | –
32 | Nc1cccc2c(=O)[nH][nH]c(=O)c12 | inactive | –
33 | N#CCCCC(C#N)CCC#N (stereo not drawn) | inactive | –

From PubChem BioAssay (Tox21)
